# Source: PubChem BioAssay (National Center for Advancing Translational Sciences (NCATS))
# PNC inhibitor – inhibitors of perinucleolar compartment assembly | 140,000 compounds, 3.1% hits | AID 2417 | activity change (PNC), negative = inhibition, % at 10 µM | PC3M PTB-GFP, PNC prevalence imaging, 16 h; active compounds read low;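 active means readout at or below -70, meaning at least 70% loss of cells showing the perinucleolar compartment, a nuclear body marking cancer cells; inconclusive means readout between -30 and a set limit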;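 further: plate controls were DMSO wells for no effect and camptothecin positive control wells for full effect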
#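 Compounds are pinned in duplicate onto adhered PC3M cells stably expressing GFP-tagged PTB and incubated 16 h at 37 C. Cells are then fixed, nuclei stained with Hoechst, and PNC-positive cells counted.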
# aGal spleen mod – inhibits or activates alpha-galactosidase in human spleen homogenate | 240,000 compounds, 0.008% hits | AID 2107 | Potency, µM (series often up to 80 µM), without a hit: at the highest dose activity change, negative = inhibition, hits mostly inhibitors | human spleen homogenate, 4MU-alpha-Gal fluorescence, 40 min;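 further: potency means the concentration at half of the fitted maximal effect; 0% = enzyme with vehicle and -100% = no enzyme basal signal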
# Target sequence (P06280 32-429 limits assumed): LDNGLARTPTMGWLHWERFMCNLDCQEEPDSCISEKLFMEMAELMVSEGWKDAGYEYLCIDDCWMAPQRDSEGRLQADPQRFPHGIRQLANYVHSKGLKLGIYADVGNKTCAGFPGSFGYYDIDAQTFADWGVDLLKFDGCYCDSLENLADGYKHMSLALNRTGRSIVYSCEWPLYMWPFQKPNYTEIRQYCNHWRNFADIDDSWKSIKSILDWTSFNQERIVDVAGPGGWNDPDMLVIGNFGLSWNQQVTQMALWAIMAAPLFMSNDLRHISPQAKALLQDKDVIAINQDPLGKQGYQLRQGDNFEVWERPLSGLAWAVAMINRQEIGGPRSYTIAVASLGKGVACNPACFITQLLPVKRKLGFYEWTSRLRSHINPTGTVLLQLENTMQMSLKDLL
#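 Fluorogenic readout (Ex 365/Em 440 nm) of 4-methylumbelliferone released from 1 mM 4-MU-alpha-galactoside by spleen homogenate, 40 min at 37C, pH 5.0. Data normalized to no-enzyme and enzyme controls; Hill-equation AC50 from compound titrations.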
# ALDH1A1 block – blocks purified human ALDH1A1 activity; Purified ALDH1A1, NADH fluorescence, propionaldehyde substrate; 220,000 compounds, 7.3% hits; P00352; Potency, µM (top dose mostly 75.3 µM), for inactives: at the highest dose activity, negative = inhibition, usual class: inhibitors; AID 1030; active means well fitted inhibition curve with a large enough effect, not every such curve was filed as active; inconclusive means small, poorly fitted or top-dose-only effect, or another doubt; inactive means no such curve, though single readings can be large or run the other way;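 further: potency means the concentration at half of the fitted maximal effect; plate controls were no enzyme wells and a reference inhibitor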
# GLA inh pH 4.5 – blocks human alpha-galactosidase A at pH 4.5; P06280; AID 1467; purified enzyme, 4-MU-alpha-Gal fluorescence, pH 4.5; activity change, negative = inhibition, % at 105 µM; 230,000 tested, under 10 active;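 further: 0% = full activity with enzyme and -100% = basal without enzyme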
# 12-hLO inh – 12-hLO (ALOX12) enzyme inhibition; Potency, µM (series often up to 57.1 µM), for the others: top-dose activity change, negative = inhibition, most hits filed as inhibitors; 150,000 compounds, 0.12% hits; purified 12-hLO, xylenol orange hydroperoxide absorbance; P18054; AID 1452; further: potency means the concentration at half of the fitted maximal effect; nearly all actives have a fitted effect of over 55% in size
#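 Hydroperoxide output read as Fe(III)-xylenol orange absorbance, 573-to-405 nm ratio, after 30 min reaction with 40 uM arachidonic acid. Enzyme: 150 nM purified human 12hLO, 15 min compound preincubation; 25 mM Hepes pH 7.0, room temperature.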
# HPGD block – inhibitors of human 15-hydroxyprostaglandin dehydrogenase (HPGD); purified HPGD, NADH fluorescence kinetic, PGE2 substrate; Potency, µM, for the others: top-dose activity change, negative = inhibition, hits mostly inhibitors; P15428; 150,000 compounds, 4.3% hits; active means well fitted inhibition curve with a large enough effect, not every such curve was filed as active; inconclusive means small, poorly fitted or top-dose-only effect, or another doubt; inactive means no such curve, though single readings can be large or run the other way; further: potency means the concentration at half of the fitted maximal effect
# Target sequence (P15428 whole entry, looked up): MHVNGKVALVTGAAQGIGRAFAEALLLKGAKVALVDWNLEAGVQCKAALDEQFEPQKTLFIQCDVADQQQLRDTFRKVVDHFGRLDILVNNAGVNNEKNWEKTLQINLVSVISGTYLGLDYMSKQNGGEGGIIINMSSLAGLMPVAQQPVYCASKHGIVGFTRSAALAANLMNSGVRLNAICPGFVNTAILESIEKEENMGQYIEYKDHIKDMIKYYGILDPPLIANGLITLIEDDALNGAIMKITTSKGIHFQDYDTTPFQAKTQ
#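 NADH formation kinetics: reaction with 30 uM PGE2 and 1 mM NAD+ (final), 20 nM enzyme, Tris-HCl pH 8 with Tween 20, after 15 min compound preincubation at room temperature. Fluorescence change, last versus first of five reads.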
# Active calls of the source: *; ? = inconclusive; · = no result given; ! = a repeat was not active; [ ] = remark or other dose. Only some compounds are listed: those with a hit (about 10% of all), similar ones and a draw of the others. Unless noted, the call rests on the fitted dose curve; in most records, active means well fitted curve in the direction sought with a large enough effect; inconclusive means small, poorly fitted or top-dose-only effect, or another doubt; inactive means no such curve, though single readings can be large; an effect the other way counts as inactive or inconclusive. Unless noted, on the % scale 0 is the no-effect control and ±100 the full control effect.
SMILES,PNC inhibitor,aGal spleen mod,ALDH1A1 block,GLA inh pH 4.5,12-hLO inh,HPGD block
COc1ccccc1OCCSc1nc(N)cc(N)n1,-100*,6%,8%,3,-1%,-11%
O=S(=O)(/N=C(/Nc1ccc(F)cc1F)c1ccccc1)c1ccc(Br)cc1,-99*,6%,17%,3,8%,-8%
Cc1ccccc1NC(=O)C(=O)NCc1ccccn1,3,1%,8%,-12,3%,-4%
CC1=C(/C=C/C(C)=C/C=C/C(C)=C/C(=O)Nc2ccc(O)cc2)C(C)(C)CCC1,·,-11%,20µM*!,-7,3%,-9%
CCOC(=O)c1ccc(NC2OC(=O)c3ccccc32)cc1 (stereo not drawn),-94*,-4%,5%,-5,2%,-3%
Cc1c(Cl)cnc(NC(=O)COC(=O)c2ccc([N+](=O)[O-])s2)c1Cl,?,-3%,11µM*,4,-5%,?
COC(=O)c1ccc(NC(=S)NCCC2=CCCCC2)cc1,?,6%,?,4,-26%,-16%
CCCCCCCCCCCCCCC(F)C(=O)O (stereo not drawn),·,-6%,-1%,-9,3%,-6%
COc1cccc(C(=O)Nc2cccc(C(=O)N3CCOCC3)c2)c1,0,-7%,-5%,-2,1%,-13%
CCOc1cc(/C=C2\SC(=S)N(C(C(=O)O)c3ccccc3)C2=O)ccc1O (stereo not drawn),·,5%,32µM*,-1,·,·
CC(C)(C)C(=O)NC(=S)Nc1ccccc1C(=O)Nc1ccccc1,45,-1%,25µM*,3,-9%,-3%
Nc1ccn([C@@H]2CC[C@H](CO)O2)c(=O)n1,·,-2%[29.1 µM],8%[20.9 µM],0,1%[25.6 µM],-2%
CCCN1C(=O)/C(=N\OCC(=O)NCC(F)(F)F)c2ccccc21,45,7%,1.3µM*,5,1%,-17%
Cc1[nH]c2ccccc2c1N=Nc1ccccc1C(=O)O,-8,1%,?,-12,-15%,14µM*
CN1CCN(c2ccc(Cl)cc2NS(=O)(=O)c2ccccc2Cl)CC1,21,4%,14µM*,2,4%,-9%
COc1ccc2oc(=N)c(C(=O)Nc3ccccc3)cc2c1,-83*,4%,8%,-1,-1%,-12%
O=C(c1ccc(S(=O)(=O)Cc2cc(F)ccc2F)c([N+](=O)[O-])c1)N1CCCC1,·,7%,8.9µM*,-2,·,·
N#CC1=C(N)OC2=C(CN(Cc3ccccc3)C/C2=C\c2cccnc2)C1c1cccnc1 (stereo not drawn),31,2%,1.3µM*,-10,0%,-5%
Cc1cc(Cl)c(OCCOCCN2CCCC(C)C2)c(Br)c1 (stereo not drawn),·,-2%,-11%,-10,·,·
O=C(Cc1cccs1)NCc1cccnc1,18,-2%,8%,1,-1%,-3%
CCCOc1ccc(-c2nn(-c3ccccc3)cc2/C=C2\SC(N)=NC2=O)cc1C,7,-18%,-7%,-12,-2%,10µM*
O=C(c1ccco1)N1CCN(C(=O)c2ccc(Cn3cc(Br)cn3)o2)CC1,?,-1%,?,-9,5%,-12%
Fc1ccc(CNCc2ccccc2Cl)cc1,·,1%,11µM*,-6,·,·
NC(=O)C/C=C\CC(N)=O,·,·,-16%[13.5 µM],·,2%[11.4 µM],-12%
CCOC(=O)c1sc(=S)sc1SCc1cccc(C(F)(F)F)c1,?,3%,?,-5,-4%,28µM*
SMILES,PNC inhibitor,aGal spleen mod,ALDH1A1 block,GLA inh pH 4.5,12-hLO inh,HPGD block
Oc1ccc(NCc2ccccc2OCc2ccccc2)cc1,0,-3%,5.6µM*,-1,-6%,14µM*
CCCCCC(=O)NC(NC(=S)N1CCOCC1)C(Cl)(Cl)Cl (stereo not drawn),?,3%,3%,1,-5%,-20%
Cc1ccccc1Cn1cc(NC(=O)c2cc(C3CC3)on2)cn1,·,-1%,·,-1,·,·
CC(=O)c1ccc(OC2C(O)COC2/C=C/c2ccc(Cl)cc2)cc1 (stereo not drawn),·,14%[17.5 µM],4µM*!,·,·,·
O=C(NNC(=S)NCc1ccco1)c1cccs1,28,0%,?,4,2%,·
CCCNC(=O)OC[C@@H]1O[C@H](CCO/N=C(\C)CCC(=O)OC[C@@H]2O[C@H](c3ccccc3)C=C[C@@H]2Oc2ccc(OC)cc2)C=C[C@@H]1Oc1ccc(OC)cc1,·,-3%[17.5 µM],-2%[13.5 µM],·,·,·
COc1cccc(OCCOCCOc2ccc(C)cc2[N+](=O)[O-])c1,?,10%,?,1,0%,-10%
COc1ccc(C2NC(=O)C(C#N)=C(S)N2c2ccc(C)cc2)cc1OC (stereo not drawn),·,10%,18µM*,-10,·,·
CC(NC(=O)CCC(=O)c1ccc(F)cc1)C1CC2CCC1C2 (stereo not drawn),·,5%,-2%,-7,·,·
O=C(Nc1ccc(Oc2ccccc2)cc1)C1CCCO1 (stereo not drawn),4,11%,-6%,-1,-1%,11µM*
C/C(=C\CO)CCO,·,-9%,1%,2,·,-5%
O=C(c1ccc(COc2ccccc2[N+](=O)[O-])o1)N1CCCCC1,-27,-4%,?,-11,-4%,22µM*
O=C(Nc1ccc(N2CCOCC2)c(Cl)c1)c1ccccc1Cl,·,-2%,7%,4,·,·
COc1ccc(CN2CN(S(=O)(=O)c3cccs3)c3nc4ccccc4nc32)cc1,·,6%,·,-16,·,·
O=C(CSc1nnc(-c2ccncc2)o1)c1ccc2c(c1)OCCO2,·,-2%,0.79µM*,-1,·,·
COc1ccc(-n2nnc3c(=O)n(CC(=O)N4CCCc5ccccc54)cnc32)cc1,-10,-6%,?,4,-3%,?
Cc1sc2nc(C3CC3)nc(NCCNS(C)(=O)=O)c2c1C,0,-4%,32µM*,3,-5%,-2%
O=C(NCCN1C(=O)C2C3C=CC(C3)C2C1=O)Nc1ccc(Br)cc1 (stereo not drawn),?,3%,11µM*,3,-4%,-11%
CC(=O)/C(=C\c1ccccc1F)C(=O)c1ccccc1,·,·,1%[13.5 µM],·,-6%[11.4 µM],-10%
CC1=C(CC(=O)c2ccc(Cl)cc2)C(=O)c2ccccc2C1=O,-19,9%,2.5µM*,-2,-20%,-26%
CC(=O)N(C[C@@H](C)C(=O)O)c1c(I)cc(I)c(N)c1I,·,5%[29.1 µM],-3%[20.9 µM],5,-2%[25.6 µM],-1%
Cc1ccc(C)c(Cn2nnc3c(=O)[nH]c(C4CCCN(C(=O)C5CCC5)C4)nc32)c1 (stereo not drawn),33,-13%,?,1,-8%,4.5µM*
CC(NC(=O)C1CCN(S(=O)(=O)c2cc([N+](=O)[O-])ccc2Cl)CC1)c1ccccc1 (stereo not drawn),-16,5%,?,16,-2%,-6%
Cc1cccc(Oc2ccc(NC(=O)C3CC=CCC3C(=O)O)cc2)c1 (stereo not drawn),·,4%,1.8µM*,7,·,·
CCN(CC)C(=S)SCC(=O)c1ccc(Br)cc1,24,0%,8.9µM*,1,0%,?
